Reference: PubChem BioAssay (NCI)
Compounds without any hit were thinned out: in the full panel of roughly 83,000, 20% have a hit.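 Cells were grown in 96-well plates and exposed to the test compound at a single concentration for 48 hours; results are reported as percent growth, with values below 10 considered active.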 The source made the active and inactive calls.

System: LOX IMVI melanoma
Assay: NCI-60 one-dose screen, 48 h (100 = growth as untreated, 0 = no growth, -100 = all killed)
Details: 10 µM unless noted
Description: Growth inhibition of the LOX IMVI human tumor cell line is measured as a screen for anti-cancer activity. Cells are grown in 96 well plates and exposed to the test compound for 48 hours. Compounds are tested at a single concentration, which is 10^-5 M for most compounds. The reported endpoint is percent growth (GI% or GIPRCNT), where numbers from 0 - 100% represent growth inhibition, and numbers from -100% - 0 represent cell death. For example, a value of 40 represents 60% growth inhibition. A value of 0 means no net growth occurred over the course of the experiment. A value of -40 indicates 40% of cells at the beginning of the experiment died by the end of the experiment. A value of -100 means all cells are dead at the end of the experiment.
NCI-60 Human Tumor Cell Lines Screen was performed using the standard one-dose NCI protocol, which is described in more detail at https://dtp.cancer.gov/discovery_development/nci-60/default.htm.
Compounds with GIPRCNT values below 10 were considered active. Activity score was based on GIPRCNT using the following formula: […]
Score is 0 for GIPRCNT values of 100 or above, 50 for GIPRCNT values of 0, and 100 for GIPRCNT values of -100.

SMILES | growth
COc1ccc(-c2c3c(nn2-c2ccc(N)cc2)CCc2cnoc2-3)cc1OC | 86.4% (inactive)
Clc1ncn[nH]1 | 102% (inactive)
CC(C)[O-].CC(C)[O-].CN(CCN(C)Cc1cc(F)cc(F)c1[O-])Cc1cc(F)cc(F)c1[O-].[Ti+4] | -39% (active)
Clc1ccc(-n2cnc3c(Cl)ncnc32)cc1Cl | 36.6% (inactive)
N#Cc1cccc(/C=C(/C(=O)c2ccccc2)c2ccccc2)c1 | 14.1% (inactive)
Cc1c(C(N)=O)sc2ncn(Cc3ccccc3)c(=O)c12 | 89.6% (inactive)
COC(=O)C[C@@H]1CC=CC(=O)/C1=C(O)/C=C/c1ccccc1 | -93.3% (active)
CCOC(=O)c1c(C)c(C(=O)OCC)n(C)c1C | 103% (inactive)
Cc1cc(O)c2c(c1)C[C@H]1[C@@H]3CC[C@H]4CC(=O)CC[C@]4(C)[C@H]3CC(=O)[C@]21C | 85.1% (inactive)
Nc1ccc2c(c1)/C(=N/O)c1cc([N+](=O)[O-])ccc1-2 | 64.6% (inactive)
O=C(Nc1ccc(Cl)cc1)c1cc2c(cc1O)[nH]c1ccccc12 | 30.4% (inactive)
Cc1ccccc1-c1cc(Cc2ccccc2O)c(=O)[nH]n1 | 100% (inactive)
Cc1cc2c(cc1[N+](=O)[O-])NC(CNC(C)C)CC2 (stereo not given) | 91.3% (inactive)
Cc1cc(=O)n2n1-c1ccc(Cl)cc1NC(=O)C2 | 98.6% (inactive)
N=c1ccn2c(n1)O[C@@H]1[C@@H](O)[C@H](CO)O[C@@H]12 | 67.9% (inactive)
COc1cc(-c2cc(C(=O)Nc3nc4ccccc4s3)nc3cc(-c4ccccc4)nn23)cc(OC)c1OC | 27.4% (inactive)
Cc1nn(-c2ccccc2)c(Cl)c1C(CC(=O)c1ccc(Cl)cc1)CC(=O)c1ccc(Cl)cc1 | 81.8% (inactive)
CCOC(=O)c1c2c(c(C)n1Cc1ccc(OC)cc1)-c1nc(N)ncc1CC2 | 104% (inactive)
COc1cccc(CCC2C(=O)CCCC2=O)c1 | 117% (inactive)
CCCn1cnc2c1c(=O)n(CCCCC(C)=O)c(=O)n2C | 98.2% (inactive)

SMILES | growth
Cc1c(C(N)=O)sc2c1c(=O)n(Cc1ccccc1)c1nnc(S(=O)(=O)CC(=O)Nc3ccc(Cl)cc3)n21 | 44.1% (inactive)
O=C1c2ccccc2-c2c1nc1ccccc1[n+]2[O-] | 101% (inactive)
COc1ccc2c(c1)nc(N)c1c3ccccc3cn21 | 74.3% (inactive)
COc1cccc2c1C(=O)c1c(O)c3c(c(O)c1C2=O)C[C@@](O)(/C(C)=N/NC(=O)c1cccc([N+](=O)[O-])c1)C[C@@H]3OC1CC(N)C(O)C(C)O1 (stereo not given in full) | -33.3% (active)
CN(C)CCCN1c2nc3ccccc3cc2Sc2cc3ccccc3nc21 | -100% (active)
CCOC(=O)/C(=C/c1ccccc1)C(=O)c1ccccc1 | -26.9% (active)
Nc1ccc2c3c(cccc13)-c1ccccc1-2 | 91.7% (inactive)
O=[N+]([O-])c1ccc2c(c1)S(=O)c1cc([N+](=O)[O-])ccc1N2 | 102% (inactive)
COc1cc2c(cc1OCCCCCn1c(-c3ccc(OCc4ccccc4)cc3)nc3cc(N4CCOCC4)ccc31)N=C[C@@H]1CCCN1C2=O | -29.7% (active)
Cc1cc(NC(=O)c2ccc(N)cc2)ccc1N=Nc1ccc2c(O)c(N=Nc3ccc(Cl)c(S(=O)(=O)O)c3)c(S(=O)(=O)O)cc2c1 | 72.7% (inactive)
CCN1CCN(c2cc(-c3cn[nH]c3-c3cc(C)cc(OC)c3)nc(-c3cccnc3)n2)CC1 | 56.7% (inactive)
O=C(CSc1nnc(Nc2ccccc2)s1)NCCc1ccc(F)cc1 | 99.8% (inactive)
CC[C@@H]1OC(=O)[C@H](C)[C@@H](O[C@H]2C[C@@](C)(OC)[C@@H](O)[C@H](C)O2)[C@H](C)[C@@H](O[C@@H]2O[C@H](C)C[C@H](N(C)C)[C@H]2O)[C@](C)(O)C[C@@H](C)[C@@H]2N[C@@H](COCCOC)O[C@H]([C@H]2C)[C@]1(C)O | 94.8% (inactive)
CCC(CCC(C)C1CCC2C3CC=C4CC(O)CCC4(C)C3CCC12C)C(C)C (stereo not given) (tested in a mixture with another compound) | 99.1% (inactive)
NC(N)=NC(N)=NCCCc1ccccc1 | 57.4% [100 µM] (inactive)
Cc1cc2c(C#N)n3c(c2cc1C)C(=O)C(c1ccccc1)Oc1ccccc1-3 (stereo not given) | 20% (inactive)
O=c1cc(-c2cccnc2)oc2c1ccc1ccccc12 | 75.5% (inactive)
C/C(=N/N=C(N)N)c1ccc(Cl)cc1 | 86.5% (inactive)
COc1cc(/C=C/c2nnc(-c3cc(-c4ccccc4)n[nH]3)o2)cc(OC)c1OC | 95.4% (inactive)
CCCCCCCCCCCCCCCCN=C(CC(=O)O)C(=O)O | 90.5% (inactive)
